Measured values as given in PubChem BioAssay AID1159580 (chemical genetic matrix, 2015).
Out of some 5,500 compounds screened, about 2,000 (36%) were called active. Another 18% or so got no clear call; they are omitted. No stated cut-off is given here; in the data, active means normalized growth mostly below about 0.91 (no sharp cut-off); inconclusive means no clear call, values can overlap the other calls; inactive means mostly above about 0.92. Some of the results follow.

Assay: chemical genetic growth profiling, strain panel (AID 1159580);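 further: tested at 20 µM; growth read once vehicle control cultures reached saturation at 30 °C; 1 = growth at the plate median or of vehicle wells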
Conditions: growth OD
[1] = S. cerevisiae deletion strains, locus YDL101C, strain DUN1, stronger effect = lower value
[2] = S. cerevisiae deletion strains, locus YHR030C, strain SLT2, stronger effect = lower value

Measured: normalized growth

Cc1cccc(NC(=S)N/N=C\c2ccc(F)cc2)c1
active: [2] 0.821 | S. cerevisiae deletion strains, locus YJR066W, strain TOR1 (second series), stronger effect = lower value 0.601 | S. cerevisiae deletion strains, locus YLR113W, strain HOG1, stronger effect = lower value 0.847 | S. cerevisiae deletion strains, locus YPL256C, strain CLN2, stronger effect = lower value 0.843
inactive: S. cerevisiae deletion strains, locus YAR019C, strain CDC15, stronger effect = lower value 0.96 | S. cerevisiae deletion strains, locus YBL105C, strain PKC1, stronger effect = lower value 0.966 | S. cerevisiae deletion strains, locus YBR135W, strain CKS1, stronger effect = lower value 0.966 | S. cerevisiae deletion strains, locus YBR136W, strain MEC1, stronger effect = lower value 0.965 | S. cerevisiae deletion strains, locus YBR160W, strain CDC28, stronger effect = lower value 0.958 | S. cerevisiae deletion strains, locus YDL017W, strain CDC7, stronger effect = lower value 0.958 | S. cerevisiae deletion strains, locus YDL028C, strain MPS1, stronger effect = lower value 0.958 | [1] 0.967 | S. cerevisiae deletion strains, locus YDL108W, strain KIN28, stronger effect = lower value 0.962 | S. cerevisiae deletion strains, locus YDL132W, strain cdc53, stronger effect = lower value 0.934 | S. cerevisiae deletion strains, locus YDL214C, strain PRR2, stronger effect = lower value 0.867 | S. cerevisiae deletion strains, locus YDR052C, strain DBF4, stronger effect = lower value 0.956 | S. cerevisiae deletion strains, locus YDR054C, strain cdc34, stronger effect = lower value 0.938 | S. cerevisiae deletion strains, locus YDR226W, strain ADK1, stronger effect = lower value 0.952 | S. cerevisiae deletion strains, locus YDR477W, strain SNF1, stronger effect = lower value 0.835 | S. cerevisiae deletion strains, locus YER123W, strain YCK3, stronger effect = lower value 0.806 | S. cerevisiae deletion strains, locus YER133W, strain GLC7, stronger effect = lower value 0.847 | S. cerevisiae deletion strains, locus YFL009W, strain cdc4, stronger effect = lower value 0.953 | S. cerevisiae deletion strains, locus YFL029C, strain CAK1, stronger effect = lower value 0.954 | S. cerevisiae deletion strains, locus YFR003C, strain YPI1, stronger effect = lower value 0.972 | S. cerevisiae deletion strains, locus YFR019W, strain FAB1, stronger effect = lower value 0.919 | S. cerevisiae deletion strains, locus YFR028C, strain CDC14, stronger effect = lower value 0.954 | S. cerevisiae deletion strains, locus YGR040W, strain KSS1, stronger effect = lower value 0.824 | S. cerevisiae deletion strains, locus YGR052W, strain FMP48, stronger effect = lower value 0.871 | S. cerevisiae deletion strains, locus YGR092W, strain DBF2, stronger effect = lower value 0.691 | S. cerevisiae deletion strains, locus YHR079C, strain IRE1, stronger effect = lower value 0.762 | S. cerevisiae deletion strains, locus YHR082C, strain KSP1, stronger effect = lower value 0.825 | S. cerevisiae deletion strains, locus YHR205W, strain SCH9, stronger effect = lower value 0.874 | S. cerevisiae deletion strains, locus YIL147C, strain SLN1, stronger effect = lower value 0.963 | S. cerevisiae deletion strains, locus YJL095W, strain BCK1, stronger effect = lower value 0.834 | S. cerevisiae deletion strains, locus YJL128C, strain PBS2, stronger effect = lower value 0.98 | S. cerevisiae deletion strains, locus YJL157C, strain FAR1, stronger effect = lower value 0.876 | S. cerevisiae deletion strains, locus YJR016C, strain ILV3, stronger effect = lower value 0.961 | S. cerevisiae deletion strains, locus YJR066W, strain TOR1, stronger effect = lower value 0.773 | S. cerevisiae deletion strains, locus YKL048C, strain ELM1, stronger effect = lower value 0.919 | S. cerevisiae deletion strains, locus YKL067W, strain YNK1, stronger effect = lower value 0.9 | S. cerevisiae deletion strains, locus YKL101W, strain HSL1, stronger effect = lower value 0.884 | S. cerevisiae deletion strains, locus YKL193C, strain SDS22, stronger effect = lower value 0.961 | S. cerevisiae deletion strains, locus YKL203C, strain TOR2, stronger effect = lower value 0.844 | S. cerevisiae deletion strains, locus YLR133W, strain CKI1, stronger effect = lower value 0.847 | S. cerevisiae deletion strains, locus YLR403W, strain SFP1, stronger effect = lower value 0.789 | S. cerevisiae deletion strains, locus YML070W, strain DAK1, stronger effect = lower value 0.88 | S. cerevisiae deletion strains, locus YMR001C, strain CDC5, stronger effect = lower value 0.965 | S. cerevisiae deletion strains, locus YMR205C, strain PFK2 (second series), stronger effect = lower value 0.879 | S. cerevisiae deletion strains, locus YMR277W, strain FCP1, stronger effect = lower value 0.958 | S. cerevisiae deletion strains, locus YNL006W, strain LST8, stronger effect = lower value 0.967 | S. cerevisiae deletion strains, locus YNL020C, strain ARK1, stronger effect = lower value 0.853 | S. cerevisiae deletion strains, locus YNL161W, strain CBK1, stronger effect = lower value 0.969 | S. cerevisiae deletion strains, locus YNL183C, strain NPR1, stronger effect = lower value 0.749 | S. cerevisiae deletion strains, locus YNL207W, strain RIO2, stronger effect = lower value 0.946 | S. cerevisiae deletion strains, locus YNL222W, strain SSU72, stronger effect = lower value 0.965 | S. cerevisiae deletion strains, locus YNL307C, strain MCK1 (second series), stronger effect = lower value 0.788 | S. cerevisiae deletion strains, locus YOL078W, strain AVO1, stronger effect = lower value 0.953 | S. cerevisiae deletion strains, locus YOL136C, strain PFK27, stronger effect = lower value 0.844 | S. cerevisiae deletion strains, locus YOR061W, strain CKA2, stronger effect = lower value 0.839 | S. cerevisiae deletion strains, locus YOR119C, strain RIO1, stronger effect = lower value 0.915 | S. cerevisiae deletion strains, locus YOR231W, strain MKK1, stronger effect = lower value 0.843 | S. cerevisiae deletion strains, locus YOR329C, strain SCD5, stronger effect = lower value 0.959 | S. cerevisiae deletion strains, locus YPL031C, strain PHO85, stronger effect = lower value 0.794 | S. cerevisiae deletion strains, locus YPL153C, strain RAD53, stronger effect = lower value 0.773 | S. cerevisiae deletion strains, locus YPL204W, strain HRR25, stronger effect = lower value 0.795 | S. cerevisiae deletion strains, locus YPL209C, strain IPL1, stronger effect = lower value 0.964 | S. cerevisiae deletion strains, locus YPR025C, strain CCL1, stronger effect = lower value 0.961 | S. cerevisiae deletion strains, locus YPR106W, strain ISR1, stronger effect = lower value 0.968 | S. cerevisiae deletion strains, locus YPR111W, strain DBF20, stronger effect = lower value 0.965 | S. cerevisiae deletion strains, strain NNK1, stronger effect = lower value 0.967 | S. cerevisiae deletion strains, strain TSCII, stronger effect = lower value 0.961

CCCOc1ccccc1/C=N\NC(=S)Nc1cccc(F)c1
inactive: S. cerevisiae deletion strains, locus YAL013W, strain DEP1, stronger effect = lower value 0.999 | S. cerevisiae deletion strains, locus YBR229C, strain ROT2, stronger effect = lower value 1.02 | S. cerevisiae deletion strains, locus YCL061C, strain MRC1, stronger effect = lower value 1.01 | [1] 1.04 | S. cerevisiae deletion strains, locus YDR150W, strain NUM1, stronger effect = lower value 1 | S. cerevisiae deletion strains, locus YEL061C, strain CIN8, stronger effect = lower value 1 | S. cerevisiae deletion strains, locus YGR078C, strain PAC10, stronger effect = lower value 1 | S. cerevisiae deletion strains, locus YGR229C, strain SMI1, stronger effect = lower value 1.01 | [2] 0.921 | S. cerevisiae deletion strains, locus YHR087W, strain rtc3, stronger effect = lower value 1.03 | S. cerevisiae deletion strains, locus YJL187C, strain SWE1, stronger effect = lower value 1 | S. cerevisiae deletion strains, locus YJR043C, strain POL32, stronger effect = lower value 1.01 | S. cerevisiae deletion strains, locus YJR075W, strain HOC1, stronger effect = lower value 1.08 | S. cerevisiae deletion strains, locus YLR039C, strain RIC1, stronger effect = lower value 1.02 | S. cerevisiae deletion strains, locus YLR058C, strain SHM2 (second series), stronger effect = lower value 1 | S. cerevisiae deletion strains, locus YLR085C, strain ARP6, stronger effect = lower value 0.882 | S. cerevisiae deletion strains, locus YLR262C, strain YPT6, stronger effect = lower value 1.02 | S. cerevisiae deletion strains, locus YML094W, strain GIM5, stronger effect = lower value 1.01 | S. cerevisiae deletion strains, locus YMR219W, strain ESC1, stronger effect = lower value 1.01 | S. cerevisiae deletion strains, locus YMR263W, strain SAP30, stronger effect = lower value 0.966 | S. cerevisiae deletion strains, locus YMR307W, strain GAS1, stronger effect = lower value 0.93 | S. cerevisiae deletion strains, locus YNL153C, strain GIM3, stronger effect = lower value 1 | S. cerevisiae deletion strains, locus YNL298W, strain CLA4 (second series), stronger effect = lower value 0.983 | S. cerevisiae deletion strains, locus YNL322C, strain KRE1, stronger effect = lower value 1.03 | S. cerevisiae deletion strains, locus YNR030W, strain Alg12, stronger effect = lower value 0.988 | S. cerevisiae deletion strains, locus YPL055C, strain LGE1, stronger effect = lower value 0.945 | S. cerevisiae deletion strains, locus YPL241C, strain CIN2, stronger effect = lower value 0.996 | S. cerevisiae deletion strains, locus YPR135W, strain CTF4, stronger effect = lower value 0.987 | S. cerevisiae strains, strain wild type, stronger effect = lower value 1
